BAZ2B block – inhibitors of human BAZ2B bromodomain | Q9UIF8 | AlphaScreen BAZ2B-H3K14Ac peptide displacement | Potency, µM (doses to about 114 µM), actives largely listed as inhibitors | 4.4% of 360,000 active; also: nearly all actives have a fitted effect of over 60% in size
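AlphaScreen displacement of biotin-H3(5-23)K14Ac peptide (50 nM final) from BAZ2B (50 nM final) in PBS pH 7.4, 0.01% Tween-20; complex preformed 30 min RT, then compounds (top 110 uM) 30 min RT, beads 20 min dark.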
G9a block – inhibitors of human histone lysine methyltransferase G9a | Q96KQ7 | G9a H3K9 monomethylation, AlphaScreen, 2 h | Potency, µM (series often up to 102 µM), most hits filed as inhibitors | 8.8% of 350,000 active | AID 504332; also: nearly all actives have a fitted effect of over 75% in size
Target sequence (Q96KQ7 913-1193 limits assumed): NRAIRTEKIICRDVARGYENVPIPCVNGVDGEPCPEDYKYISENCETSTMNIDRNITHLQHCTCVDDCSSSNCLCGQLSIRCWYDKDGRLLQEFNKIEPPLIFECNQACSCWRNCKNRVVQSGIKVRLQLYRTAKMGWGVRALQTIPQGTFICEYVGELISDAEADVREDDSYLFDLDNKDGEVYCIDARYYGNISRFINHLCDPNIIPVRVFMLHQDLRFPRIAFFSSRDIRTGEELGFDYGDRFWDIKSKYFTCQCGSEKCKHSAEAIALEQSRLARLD
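Step 1: enzyme (final 20 nM) with compound, 15 min RT. Step 2: substrate peptide 500 nM and SAM 20 uM, 2 h RT. Step 3: anti-H3K9me1 antibody and AlphaScreen beads, 10 min, then plate read.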
L3MBTL1 inh – L3MBTL1 (human) inhibition; AlphaScreen L3MBTL1–H3K9me1 peptide binding; Potency, µM (series often up to 57.1 µM), hits mostly inhibitors; 0.66% of 230,000 active; Q9Y468; also: nearly all actives have a fitted effect of over 60% in size
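Read-out is AlphaScreen signal from streptavidin donor and nickel chelate acceptor beads (10 ug/mL final each) bridging L3MBTL1 (50 nM) and biotinylated K9-monomethylated H3(1-15) peptide (75 nM), after 30 min compound exposure at room temperature.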
Sfp inh – blocks B. subtilis Sfp PPTase activity; Q9F4F7; Biochemical Sfp PPTase activity, qHTS; Potency, µM, actives largely listed as inhibitors; 3.5% of 310,000 active;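 also: the enzyme is Sfp with the accession as filed and its product quenches rhodamine fluorescence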
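Buffer: 50 mM Hepes-Na pH 7.6, 10 mM MgCl2, 0.01% Nonidet P-40, 0.01% BSA. Enzyme 15 nM, pre-exposed to compound 15 min; substrates then added and fluorescence change tracked over 30 min.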
HP1b binding inh – inhibitors of HP1-beta chromodomain binding to methylated histone tails; P83916; AlphaScreen HP1-beta / biotin-H3K9me3 peptide binding; Potency, µM (top dose mostly 114 µM), most hits filed as inhibitors; 0.56% of 390,000 active; also: nearly all actives have a fitted effect of over 70% in size
Target sequence (P83916 whole entry, looked up): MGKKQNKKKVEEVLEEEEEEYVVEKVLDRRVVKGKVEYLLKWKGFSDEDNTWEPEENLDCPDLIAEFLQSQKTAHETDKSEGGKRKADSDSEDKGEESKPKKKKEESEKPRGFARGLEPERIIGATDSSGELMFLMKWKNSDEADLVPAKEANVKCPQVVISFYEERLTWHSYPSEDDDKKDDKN
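HP1-beta protein (50 nM final) preincubated 30 min at room temperature with biotinylated H3(1-18)K9me3 peptide (50 nM) in PBS pH 7.4, 0.01% Tween-20, then compound added for 30 min. AlphaScreen streptavidin donor/nickel chelate acceptor beads (10 ug/mL final), 30 min dark, luminescence read.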
JMJD2A Tudor – inhibitors of human JMJD2A Tudor domain. AlphaScreen JMJD2A-Tudor / H3K4me3 peptide binding. Potency, µM (doses to about 114 µM), hits mostly inhibitors. 4.4% of 390,000 active. AID 504339; also: nearly all actives have a fitted effect of over 50% in size
Numbers stand for hits; n = inactive; u = inconclusive; x = no result given; [ ] = remark or other dose. Rows were chosen to be rich in hits. Some 12% of all compounds tested hit in one or more screens of this group. Calls follow the shape of the dose curve; as a rule, active = well fitted curve in the direction sought with a large enough effect; inconclusive = small, poorly fitted or top-dose-only effect, or another doubt; inactive = no such curve, though single readings can be large; an effect the other way counts as inactive or inconclusive.

SMILES | BAZ2B block | G9a block | L3MBTL1 inh | Sfp inh | HP1b binding inh | JMJD2A Tudor
C/C(=N/NC(=O)CN(c1ccccc1)S(=O)(=O)c1ccccc1)c1ccccc1O | 13µM | x | u | n | n | u
CCN(CC)C(=O)[C@H]1C[C@H](CC(=O)NCc2ccco2)C(=O)N2CCc3c([nH]c4cc(-c5ccco5)ccc34)[C@]12C | x | x | n | x | u | 50.1µM
Cc1ccc(C)c(NC(=S)c2nc3ccccc3s2)c1 | n | u | n | u | n | 14µM
CN(/N=C/c1cc(Cl)cc(Cl)c1O)c1c(Cl)cccc1[N+](=O)[O-] | 10µM | x | u | n | u | 40µM
Cc1ccc(C2=NOC(=O)/C2=C\c2ccc(C)o2)cc1 | 11µM | x | u | 40µM | 28µM | 35µM
CCCNC(=O)CC(NS(=O)(=O)c1ccc(NC(C)=O)cc1)C(C)C (stereo not given) | n | n | x | n | n | n
COc1ccc2c(C)cc(=S)[nH]c2c1 | n | 40µM | n | u | n | n[11.4 µM]
O=C(CCNc1ccccc1)c1cccc([N+](=O)[O-])c1 | u | 18µM | n | n | n | u
CC(C)Cc1ccccc1S(N)(=O)=O | n | u | n | n | n | n
COc1cccc(NC(=O)CSc2ccc3nnc(-c4ccccn4)n3n2)c1 | n | n | x | n | n | u
COc1ccc(NC(=O)CSc2nc3c(cc2C#N)CN(C)CC3)cc1 | n | 11µM | x | n | n | n
c1ccc(COc2ccc(OCCCNC3CCCC3)cc2)cc1 | 44.7µM | u | x | n | n | 5.01µM
O=C(NCCc1ccccc1)c1ccc2c(c1)OCCCO2 | n | 32µM | x | n | n | n
CCc1ccc(Nc2nnc(SCc3cc(=O)n4ccsc4n3)s2)cc1 | n | 2µM | x | n | n | n
COc1ccc(-c2ccc3c(c2)O/C(=C\c2ccsc2)C3=O)cn1 | x | x | n | x | n | n
CSc1cccc(NC(=O)c2nnn(CC(=O)Nc3cc(C)cc(C)c3)c2N)c1 | n | n | x | n | n | 14µM
NC(C(=O)O)c1ccc(O)cc1 (stereo not given) | x | n[12.7 µM] | x | n | x | x
CCCCN1CN(S(=O)(=O)c2cccs2)c2nc3ccccc3nc21 | n | u | n | u | x | x
C=CCN1C(=O)S/C(=C/c2ccc(Sc3nc4ccccc4[nH]3)o2)C1=O | n | 2µM | n | n | n | n
O=C1c2c(O)cc(O)cc2O[C@H](c2ccc(O)c(O)c2)C1O (stereo not given in full) | x | x | x | n | x | x
COC(=O)c1sc(N2C(=O)C(=O)/C(=C(/O)c3ccc(C)cc3)C2c2ccco2)nc1C (stereo not given) | n | u | x | n | n | 63.1µM
CNC(=S)N(Cc1ccc(OC)cc1)C1CC(=O)N(c2ccc(C(=O)OC)cc2)C1=O (stereo not given) | n | 40µM | n | n | x | x
CCOc1ccc(-c2cc3c(=O)n(CC(=O)NCc4ccccc4)ccn3n2)cc1 | n | n | x | x | n | u
CCOC(=O)c1nn(C)c(=S)n(C)c1=O | x | x | x | x | n | n
COc1ccc(CCN2CC(C(=O)NCCc3cnn(C)c3)CCC2=O)cc1 (stereo not given) | n | n | x | n | n | 20µM
SMILES | BAZ2B block | G9a block | L3MBTL1 inh | Sfp inh | HP1b binding inh | JMJD2A Tudor
COc1ccccc1NS(=O)(=O)c1cc(C(=O)Nc2ccc(S(=O)(=O)Nc3onc(C)c3C)cc2)ccc1C | x | x | x | x | n | n
N#CC1=C(N)NC(SCC(=O)c2ccccc2)=C(C#N)C12CCCC2 | u | 50µM | n | u | n | u
CCOc1ccccc1C(=O)Nc1cc2c(cc1N1CCOCC1)n(C)c(=O)n2C | u | n | x | x | n | n
O=C1CCCC2=C1C1(CCCC1)N=C(Nc1nc3cc4ccccc4cc3o1)N2 | x | x | x | x | x | 89µM
Cc1noc(NS(=O)(=O)c2ccc(NC(=O)c3ccc(N4C(=O)c5ccccc5C4=O)cc3)cc2)c1C | 50µM | n | x | n | n | n
CCOc1ccc(C(O)c2nccn2Cc2ccccc2)cc1 (stereo not given) | n | u | n | n | n | n
CN(C)CCC(=O)c1ccc(F)cc1 | n | u | n | n | n | n[11.4 µM]
Cc1ccc(Cn2ccn(Cc3ccccc3F)c(=O)c2=O)cc1 | n | n | x | x | n | n
CCOC(=O)c1ccc(NC(=O)CSc2nc3ccccc3c(=O)n2CCC(=O)NC2CCCCC2)cc1 | n | n | x | x | n | n
COc1cccc(Cn2c(=O)cnc3cnc(Oc4ccccc4)nc32)c1 | x | n[0.501 µM] | x | n | x | x
O=C(Nc1nnc(SCc2ccc(F)cc2)s1)c1ccccn1 | 25µM | 50µM | x | n | n | 28µM
COc1ccc(CN2CCNC(=O)C2CC(=O)NC2CCCC2)cc1OC (stereo not given) | n | 71µM | x | n | n | u
CSc1nc2sc3c(c2c(=O)n1-c1ccccc1C)CCCC3 | n | n | x | x | n | n
COc1ccc(OC)c(/C=N/NC(=O)c2cc[n+](CC(=O)c3ccccc3)cc2)c1 | n | 79µM | x | n | n | n
CC(C)NC(=S)NC(=O)/C=C/c1ccc(F)cc1 | n | n | n | n | n | n
Cc1nc2cc(OCc3cc(C(=O)NC(C)c4cnn(C)c4)no3)ccc2s1 (stereo not given) | n | u | x | n | n | n
CC(=O)Nc1ccc(C(=O)NNC(=O)C2CC2)cc1 | n | x | x | n | n | n
CN1CCN(CC(O)COc2ccc(Cl)cc2)CC1 (stereo not given) | n | 56µM | x | n | n | n
CNC(=O)c1ccc2nc(-c3ccco3)c(-c3ccco3)nc2c1 | x | x | x | x | 18µM | 18µM
CN(C)CC/C=C1\c2ccccc2Sc2cc(F)c(Cl)cc21 | x | x | x | x | n | u
Cc1n[nH]c(C)c1Sc1ccccc1[N+](=O)[O-] | u | n | n | n | n | n
Cc1cc(C)nc(SC(C(=O)O)c2ccccc2)n1 (stereo not given) | n | n | n | n | n | n
O=C(Nc1ccc(Cc2ccncc2)cc1)C1CC1 | n | n | n | n | n | n
Cc1ccc(C(=O)C2=C(O)C(=O)N(CCCN3CCOCC3)C23C(=O)N(C)c2ccccc23)o1 (stereo not given) | n | u | n | n | n | n
CC1(O)CC2CC1C(C(=O)O)C2C(=O)O (stereo not given) | x | x | x | x | n | n
